# The full list was thinned out, with the strongest signals kept by preference.
# B1: Surfactant Protein D (Human); Neck + Carbohydrate Recognition Domain (NCRD) (Homo sapiens) (protein)
# chain: MLLFLLSALVLLTQPLGYLEAEMKTYSHRTMPSACTLVMCSSVESGLPGRDRDGREGPRGEKGDPGLPGAAGQAGMPGQAGPVGPKGDNGSVGEPGPKGDTGPSGPPGPPGVPGPAGREGALGKQGNIGPQGKPGPKGEAGPKGEVGAPGMQGSAGARGLAGPKGERGVPGERGVPGNTGAAGSAGAMGPQGSPGARGPPGLKGDKGIPGDKGAKGESGLPDVASLRQQVEALQGQVQHLQAAFSQYKKVELFPNGQSVGEKIFKTAQFVKPFTEAQLLCTQAGGQLASPRSAAENAALQQLVVAKNEAAFLSMTDSKTEGKFTYPTGESLVYSNWAPGEPNDDGGSEDCVEIYTNGKWNDRACGEKRLVVCEF
# Legend:
# Experiment in all cases: glycan array binding signal (z-score within array); higher = stronger binding
# Settings in all cases: glycan notation: IUPAC condensed, linker removed; mutation: F335Y
# [1] = target: Fuc(a1-2)Gal(b1-3)GalNAc(b1-3)Gal
# Outline: (§1)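 From the Consortium for Functional Glycomics database, 3228 arrays were curated, keeping only those whose protein sequence was available. Binding is given as a within-array Z-score averaged across arrays sharing a protein sequence and across linkers. Negative Z-scores can be read as non-binding.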
# [2] = target: Fuc(a1-2)Gal(b1-3)GalNAc(b1-4)[Neu5Ac(a2-3)]Gal(b1-4)Glc
# Outline: as §1
# [3] = target: Fuc(a1-3)[Gal(b1-4)]GlcNAc(b1-4)Gal(b1-4)[Fuc(a1-3)]GlcNAc
# Outline: as §1
# [4] = target: Gal(a1-6)Glc
# Outline: as §1
# [5] = target: Gal(b1-3)[GlcNAc(b1-6)]GalNAc
# Outline: as §1
# [6] = target: Gal(b1-4)GlcNAc(b1-3)GalNAc
# Outline: as §1
# [7] = target: Gal6S(b1-4)Glc6S
# Outline: as §1
# [8] = target: GlcNAc(b1-2)Gal(b1-3)GalNAc
# Outline: as §1
# [9] = target: GlcNAc(b1-3)Gal
# Outline: as §1
# [10] = target: GlcNAc(b1-3)GalNAc
# Outline: as §1
# [11] = target: GlcNAc(b1-3)Man
# Outline: as §1
# [12] = target: Man(a1-2)Man(a1-2)Man(a1-6)[Man(a1-3)]Man
# Outline: as §1
# [13] = target: Man(a1-2)Man(a1-3)[Man(a1-2)Man(a1-6)]Man
# Outline: as §1
# [14] = target: Man(a1-2)Man(a1-3)[Man(a1-2)Man(a1-6)]Man(a1-6)[Man(a1-2)Man(a1-2)Man(a1-3)]Man
# Outline: as §1
# [15] = target: Man(a1-2)Man(a1-6)[Man(a1-3)]Man(a1-6)[Man(a1-2)Man(a1-2)Man(a1-3)]Man(b1-4)GlcNAc(b1-4)GlcNAc
# Outline: as §1
# [16] = target: Man(a1-3)[Man(a1-6)]Man(a1-6)[Man(a1-2)Man(a1-3)]Man(b1-4)GlcNAc(b1-4)GlcNAc
# Outline: as §1
# [17] = target: Man(a1-3)[Man(a1-6)]Man(a1-6)[Man(a1-3)]Man
# Outline: as §1
# [18] = target: Neu5Ac(a2-3)Gal(b1-3)GalNAc
# Outline: as §1
# [19] = target: Neu5Ac(a2-3)Gal(b1-4)GlcNAc(b1-6)[Neu5Ac(a2-3)Gal(b1-3)]GalNAc
# Outline: as §1
# [20] = target: Neu5Ac(a2-6)Gal(b1-4)GlcNAc(b1-3)Gal(b1-4)[Fuc(a1-3)]GlcNAc(b1-3)Gal(b1-4)[Fuc(a1-3)]GlcNAc
# Outline: as §1
binder,measurement,setting,value
B1,glycan array binding signal (z-score),[1],-0.184
same,glycan array binding signal (z-score),[2],-0.189
same,glycan array binding signal (z-score),[3],-0.183
same,glycan array binding signal (z-score),[4],-0.189
same,glycan array binding signal (z-score),[5],-0.185
same,glycan array binding signal (z-score),[6],-0.191
same,glycan array binding signal (z-score),[7],-0.187
same,glycan array binding signal (z-score),[8],-0.189
same,glycan array binding signal (z-score),[9],-0.18
same,glycan array binding signal (z-score),[10],-0.193
same,glycan array binding signal (z-score),[11],-0.187
same,glycan array binding signal (z-score),[12],5.87
same,glycan array binding signal (z-score),[13],7.66
same,glycan array binding signal (z-score),[14],7.37
same,glycan array binding signal (z-score),[15],5.84
same,glycan array binding signal (z-score),[16],7.18
same,glycan array binding signal (z-score),[17],3.93
same,glycan array binding signal (z-score),[18],-0.19
same,glycan array binding signal (z-score),[19],-0.178
same,glycan array binding signal (z-score),[20],-0.122
